Values without a mark were called inactive. Records with an inconclusive call do not appear. Entries that show only a call come without a potency. The source made the active and inactive calls. Unless noted, the call rests on the fitted dose curve.
Assays:
[1] = Nuclear factor erythroid 2-related factor 2/antioxidant responsive element (Nrf2/ARE) small molecule agonists: qHTS cell viability counter screen in human keratinocytes (AID 1919968; active means well fitted curve in the direction sought with a large enough effect in the repeat runs; an effect the other way counts as inactive or inconclusive; further: nearly all actives have a fitted effect of over 55% in size)
Outline: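 Fluorescence read-out from CellTiter-Fluor after 1 h at 37 C. Wells held HaCaT-derived ARE-luciferase reporter cells (1,500/well) treated 23 h with DMSO-dissolved compounds. Run in the same wells as the luciferase agonist read.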

[2] = Nuclear factor erythroid 2-related factor 2/antioxidant responsive element (Nrf2/ARE) small molecule agonists: luciferase reporter gene qHTS assay in human keratinocytes (AID 1919969); further: nearly all actives have a fitted effect of over 35% in size
[3] = target: Gonadotropin-releasing hormone receptor (Homo sapiens) (UniProt P30968); test: Human gonadotropin-releasing hormone receptor (GnRHR) small molecule agonists, calcium flux assay in GnRHR-HEK293 cells (AID 1920063); further: nearly all actives have a fitted effect of over 35% in size
Chain of Gonadotropin-releasing hormone receptor (Homo sapiens) (P30968 whole entry, looked up): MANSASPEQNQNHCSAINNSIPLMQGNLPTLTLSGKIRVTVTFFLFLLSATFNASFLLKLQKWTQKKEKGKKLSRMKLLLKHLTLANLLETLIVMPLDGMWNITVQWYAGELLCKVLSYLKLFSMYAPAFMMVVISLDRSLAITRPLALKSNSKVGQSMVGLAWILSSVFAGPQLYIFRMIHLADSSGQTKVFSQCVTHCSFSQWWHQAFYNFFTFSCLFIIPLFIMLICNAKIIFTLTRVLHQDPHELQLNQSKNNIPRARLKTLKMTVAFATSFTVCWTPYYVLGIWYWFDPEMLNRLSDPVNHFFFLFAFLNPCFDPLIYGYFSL
Outline: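 Calcium-dye fluorescence, Ex/Em=480/540, recorded every 1 sec over 3 min after compound addition to GnRHR-HEK293 cells. Cells had been seeded 18 hours earlier and dye-loaded for 1 hour at 37 C. Fifteen concentrations, triplicates.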

[4] = target: KiSS-1 receptor (Homo sapiens) (UniProt Q969F8); test: Human kisspeptin (KISS1R) small molecule agonists, calcium flux assay in KISS1R-HEK293 cells (AID 1920064; active means well fitted curve in the direction sought with a large enough effect in the repeat runs; an effect the other way counts as inactive or inconclusive)
Chain of KiSS-1 receptor (Homo sapiens) (Q969F8 whole entry, looked up): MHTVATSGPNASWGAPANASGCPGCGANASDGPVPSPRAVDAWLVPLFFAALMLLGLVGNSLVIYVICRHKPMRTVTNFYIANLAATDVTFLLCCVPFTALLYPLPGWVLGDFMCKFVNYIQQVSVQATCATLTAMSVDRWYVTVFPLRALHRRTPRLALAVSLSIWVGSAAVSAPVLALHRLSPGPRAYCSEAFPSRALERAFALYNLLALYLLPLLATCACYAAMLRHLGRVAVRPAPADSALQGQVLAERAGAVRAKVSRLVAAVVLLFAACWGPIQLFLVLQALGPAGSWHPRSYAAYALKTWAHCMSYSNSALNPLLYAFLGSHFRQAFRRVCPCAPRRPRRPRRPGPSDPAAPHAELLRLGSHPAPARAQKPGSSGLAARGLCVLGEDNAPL
Outline: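 Calcium flux read-out: kinetic fluorescence at Ex/Em=480/540, 1 s intervals over 3 min, after pin-tool compound addition to dye-loaded KISS1R-HEK293 cells. Fifteen concentrations, triplicates.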

[5] = G protein-coupled receptor (GPCR) small molecule agonists, calcium flux assay: HEK293 wild type cell line counter screen (AID 1920065)
Outline: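 Agonist mode; 18 h seeding at 37 C, 1 h dye load at 37 C; compounds pinned from DMSO, ATP as positive control; kinetic fluorescence 480/540 nm, 3 min, 1 s reads; 15 concentrations, triplicate.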

[6] = p53 small molecule agonists, cell-based qHTS assay with human liver microsomes (AID 1963577);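 further: p53 response element beta-lactamase reporter cells with liver microsomes plus NADPH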
Outline: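 Reporter activation was measured by LiveBLAzer fluorescence intensity in p53RE-bla cells, which had been exposed to compounds for 16 h at 37 C alongside 0.5 mg/mL human liver microsomes and 0.5 mg/mL NADPH (final concentrations).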

[7] = p53 small molecule agonists, cell-based qHTS assay with rat liver microsomes (AID 1963578)
Outline: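 Compound in DMSO added to p53RE-bla cells 5 h post-plating; rat microsomes/NADPH 0.5 mg/mL final; 16 h, 37 C; LiveBLAzer 2 h RT.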

[8] = p53 small molecule agonists, cell-based qHTS assay with human liver microsomes: qHTS cell viability counter screen (AID 1963579); further: nearly all actives have a fitted effect of over 45% in size
Outline: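 HLM-supplemented (0.5 mg/mL final) and NADPH-supplemented (0.5 mg/mL final) p53RE-bla cultures, 4,000 cells per well, were dosed with compounds in DMSO for 16 h at 37 C; luminescent ATP detection (CellTiter-Glo, 30 min, room temperature) quantified surviving cells.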

[9] = p53 small molecule agonists, cell-based qHTS assay with rat liver microsomes: qHTS cell viability counter screen (AID 1963580); further: nearly all actives have a fitted effect of over 45% in size
Outline: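 After the beta-lactamase ratio was read, CellTiter-Glo was added to the same wells and luminescence measured at 30 min; cells had been treated 16 h at 37 C with compounds, rat liver microsomes and NADPH (0.5 mg/mL final each).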

[10] = p53 small molecule agonists, cell-based qHTS assay: qHTS cell viability counter screen (AID 1963581); further: nearly all actives have a fitted effect of over 45% in size
Outline: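 Cytotoxicity read-out: ATP-based luminescence (CellTiter-Glo, 30 min RT) measured in the same wells as the p53 reporter assay, HCT-116 p53RE-bla cells, 16 h compound exposure at 37 C.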

[11] = p53 small molecule agonists, cell-based qHTS assay (AID 1963582; active means well fitted activation curve with a large enough effect in the signal ratio in the repeat runs, not every such curve was filed as active; the % refers to the signal ratio)
Outline: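 Fluorescence intensity read-out of a beta-lactamase reporter under a p53 response element. Cells were exposed to DMSO-dissolved compounds for 16 h at 37 C, then developed with FRET substrate for 2 h at RT.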

[12] = target: 5-hydroxytryptamine receptor 2A (Homo sapiens) (UniProt P28223); test: 5-hydroxytryptamine receptor 2A (HTR2A) small molecule agonists, cell-based qHTS assay (AID 1963587); further: nearly all actives have a fitted effect of over 30% in size
Chain of 5-hydroxytryptamine receptor 2A (Homo sapiens) (P28223 whole entry, looked up): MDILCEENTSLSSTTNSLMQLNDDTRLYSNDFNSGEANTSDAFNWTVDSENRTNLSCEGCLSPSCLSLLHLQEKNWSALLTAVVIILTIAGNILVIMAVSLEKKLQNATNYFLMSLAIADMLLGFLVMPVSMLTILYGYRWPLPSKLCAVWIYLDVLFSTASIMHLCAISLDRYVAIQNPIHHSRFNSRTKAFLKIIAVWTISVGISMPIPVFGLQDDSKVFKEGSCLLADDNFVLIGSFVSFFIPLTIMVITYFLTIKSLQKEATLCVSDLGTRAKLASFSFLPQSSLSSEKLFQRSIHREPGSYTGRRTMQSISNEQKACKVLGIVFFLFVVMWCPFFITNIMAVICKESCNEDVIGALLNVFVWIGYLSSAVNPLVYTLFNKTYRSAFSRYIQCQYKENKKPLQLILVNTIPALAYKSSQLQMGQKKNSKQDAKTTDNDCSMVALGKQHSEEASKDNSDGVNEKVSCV
Outline: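 CHO cells stably expressing human HTR2A, plated 18 h, loaded with calcium dye 1 h at 37 C. Agonist mode: compounds added and intracellular calcium fluorescence recorded kinetically for 2 min at 1 sec intervals.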

[13] = target: Muscarinic acetylcholine receptor M1 (Homo sapiens) (UniProt P11229); test: Cholinergic receptor muscarinic 1 (CHRM1) small molecule antagonists, cell-based qHTS assay (AID 1963588); further: nearly all actives have a fitted effect of over 40% in size; further: potency means the concentration at half of the fitted maximal effect
Chain of Muscarinic acetylcholine receptor M1 (Homo sapiens) (P11229 whole entry, looked up): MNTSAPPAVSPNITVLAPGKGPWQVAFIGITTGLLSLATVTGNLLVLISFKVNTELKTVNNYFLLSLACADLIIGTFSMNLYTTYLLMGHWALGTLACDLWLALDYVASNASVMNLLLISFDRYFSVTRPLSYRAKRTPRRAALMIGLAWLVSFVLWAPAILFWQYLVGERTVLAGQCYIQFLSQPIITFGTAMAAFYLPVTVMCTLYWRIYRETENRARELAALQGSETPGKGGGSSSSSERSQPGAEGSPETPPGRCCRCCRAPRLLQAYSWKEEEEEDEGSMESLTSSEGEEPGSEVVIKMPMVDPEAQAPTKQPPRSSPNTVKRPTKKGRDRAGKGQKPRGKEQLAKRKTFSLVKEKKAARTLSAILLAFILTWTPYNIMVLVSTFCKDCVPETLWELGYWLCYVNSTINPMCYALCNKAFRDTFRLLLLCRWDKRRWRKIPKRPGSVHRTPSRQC
Outline: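 Compounds were tested at 15 concentrations in three independent runs. Dye-loaded CHRM1-CHO cells were exposed 5 min at room temperature before stimulation by acetylcholine added at 50nM. Intracellular calcium was read kinetically on FDSS for 3 min.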

[14] = target: Muscarinic acetylcholine receptor M1 (Homo sapiens) (UniProt P11229); test: Cholinergic receptor muscarinic 1 (CHRM1) small molecule agonists, cell-based qHTS assay (AID 1963589); further: nearly all actives have a fitted effect of over 35% in size
Outline: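 Calcium flux read-out: kinetic fluorescence at 1 sec intervals after pin-tool compound addition to dye-loaded CHRM1-CHO cells (human M1). Agonist mode; 15 concentrations tested in triplicate independent runs.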

[15] = cAMP Responsive Elements (CRE) small molecule agonists, cell-based qHTS assay (AID 1963590)
Outline: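 Beta-lactamase reporter readout: LiveBLAzer B/G FRET substrate, 2 h at room temperature, added after 3 h compound treatment of CRE-bla HEK 293T cells at 37 C/5% CO2.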

[16] = cAMP Responsive Elements (CRE) small molecule antagonists, cell-based qHTS assay (AID 1963591; active means well fitted inhibition curve with a large enough effect in the signal ratio in the repeat runs, not every such curve was filed as active; the % refers to the signal ratio)
Outline: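 HEK293T CRE-bla; 18 h preincubation; compound pin-transfer; NKH477 0.25 uM final, 3 h, 37 C; LiveBLAzer FRET substrate 2 h RT.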

[17] = target: D(2) dopamine receptor (Homo sapiens) (UniProt P14416); test: Dopamine D2 receptor (DRD2) small molecule agonists, cell-based qHTS assay (AID 1963594); further: nearly all actives have a fitted effect of over 35% in size
Chain of D(2) dopamine receptor (Homo sapiens) (P14416 whole entry, looked up): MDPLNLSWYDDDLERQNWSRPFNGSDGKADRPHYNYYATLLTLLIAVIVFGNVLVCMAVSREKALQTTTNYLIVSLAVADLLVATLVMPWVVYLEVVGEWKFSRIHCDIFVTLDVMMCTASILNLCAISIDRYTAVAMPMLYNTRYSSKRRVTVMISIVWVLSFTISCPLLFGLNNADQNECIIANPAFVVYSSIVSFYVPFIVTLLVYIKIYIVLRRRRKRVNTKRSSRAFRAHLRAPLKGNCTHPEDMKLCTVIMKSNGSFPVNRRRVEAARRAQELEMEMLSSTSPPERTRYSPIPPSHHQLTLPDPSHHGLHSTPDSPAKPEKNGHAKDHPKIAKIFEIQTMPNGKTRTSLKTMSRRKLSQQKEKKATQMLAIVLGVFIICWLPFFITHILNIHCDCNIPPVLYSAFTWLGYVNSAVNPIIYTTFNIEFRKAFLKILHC
Outline: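 HEK293 cells stably expressing human DRD2, pre-treated with PDE inhibitor Ro20-1724 (0.1 mM final) and compound 10 min at room temperature, then stimulated with NKH477 (200nM […]) for 30 min. cAMP read by HTRF (665/620 nm).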

[18] = target: D(2) dopamine receptor (Homo sapiens) (UniProt P14416); test: Dopamine D2 receptor (DRD2) small molecule antagonists, cell-based qHTS assay (AID 1963595; active means well fitted inhibition curve with a large enough effect in the signal ratio in the repeat runs, with a control signal flat; the % refers to the signal ratio)
Outline: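 Human DRD2 antagonist qHTS measuring cAMP by HTRF. The cells are exposed to compound for 10 min, then to NKH477 (200 nM) and quinpirole (12 nM) for 30 min at RT, with Ro20-1724 (0.1 mM) present throughout.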

[19] = target: Beta-2 adrenergic receptor (Homo sapiens) (UniProt P07550); test: Adrenergic beta2 receptor (ADRB2) small molecule antagonists, cell-based qHTS assay (AID 1963592); further: series mostly up to about 92 µM; nearly all actives have a fitted effect of over 50% in size
Chain of Beta-2 adrenergic receptor (Homo sapiens) (P07550 whole entry, looked up): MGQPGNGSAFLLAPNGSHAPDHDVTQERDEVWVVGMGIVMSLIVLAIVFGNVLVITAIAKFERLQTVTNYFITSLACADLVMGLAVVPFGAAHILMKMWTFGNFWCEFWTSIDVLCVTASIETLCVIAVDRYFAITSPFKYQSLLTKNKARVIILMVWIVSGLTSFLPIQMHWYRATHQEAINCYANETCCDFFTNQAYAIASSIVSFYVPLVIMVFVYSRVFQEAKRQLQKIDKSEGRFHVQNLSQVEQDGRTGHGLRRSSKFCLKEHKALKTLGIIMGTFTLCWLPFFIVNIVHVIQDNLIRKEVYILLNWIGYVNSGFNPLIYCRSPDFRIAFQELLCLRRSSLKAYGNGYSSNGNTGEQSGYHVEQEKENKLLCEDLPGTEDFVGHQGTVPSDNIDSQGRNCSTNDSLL
Outline: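 Assay format: CHO-ADRB2 cells, 18-20hr seeding at 37C/5% CO2, then compound plus 1nM isoproterenol agonist mix for 0.5hr RT. Homogeneous time-resolved fluorescence cAMP detection after 1hr, expressed as 665/615 nm ratio.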

In the case of O=C(OCc1ccccc1)C(=O)OCc1ccccc1, the Potency [1] is reported as “inactive”, the Potency [2] is reported as “inactive” and the Potency [3] is reported as “inactive”. For the same compound, the outcome [4] was “inactive”, the outcome [5] was “inactive” and the Potency [6] was “inactive”. The Potency [7] was “inactive”, the Potency [8] was “inactive” and the Potency [9] was “inactive”. The Potency [10] was “inactive”, the Potency [11] was “inactive” and the Potency [12] was “inactive”. For the same compound, the Potency [13] was “inactive”, the Potency [14] was “inactive” and the Potency [15] was “inactive”. For the same compound, the Potency [16] was “inactive”, the Potency [17] was “inactive” and the Potency [18] was “inactive”.

In the case of CC(=O)OC1CCCCC1, the Potency [1] is reported as “inactive”, the Potency [2] is reported as “inactive” and the Potency [3] is reported as “inactive”. For the same compound, the outcome [4] was “inactive”, the outcome [5] was “inactive” and the Potency [6] was “inactive”. The Potency [7] was “inactive”, the Potency [8] was “inactive” and the Potency [9] was “inactive”. For the same compound, the Potency [10] was “inactive”, the Potency [11] was “inactive” and the Potency [12] was “inactive”. The Potency [13] was “inactive”, the Potency [14] was “inactive” and the Potency [15] was “inactive”. The Potency [16] was “inactive”, the Potency [19] was “inactive” and the Potency [18] was “inactive”.

With CCCCOc1cc(C(=O)OCCN(CC)CC)ccc1N the Potency [1] was “inactive”, the Potency [2] was “inactive” and the Potency [3] was “inactive”. For the same compound, the outcome [4] was “inactive”, the outcome [5] was “inactive” and the Potency [6] was “inactive”. The Potency [7] was “inactive”, the Potency [8] was “inactive” and the Potency [9] was “inactive”. The Potency [10] was “inactive”, the Potency [11] was “inactive” and the Potency [12] was “inactive”. The Potency [13] was “inactive”, the Potency [14] was “inactive” and the Potency [15] was “inactive”. For the same compound, the Potency [16] was “inactive”, the Potency [19] was “inactive” and the Potency [18] was “inactive”.

In the case of CC[N+]1(CC)CCC(=C(c2ccccc2)c2ccccc2)C1C (configuration not stated), the Potency [1] is reported as “inactive”, the Potency [2] is reported as “inactive” and the Potency [3] is reported as “inactive”. For the same compound, the outcome [4] was “inactive”, the outcome [5] was “inactive” and the Potency [6] was “inactive”. The Potency [7] was “inactive”, the Potency [8] was “inactive” and the Potency [9] was “inactive”. The Potency [10] was “inactive”, the Potency [11] was “inactive” and the Potency [12] was “inactive”. The Potency [13] was 25.9 nM (active), the Potency [14] was “inactive” and the Potency [15] was “inactive”. For the same compound, the Potency [16] was “inactive”, the Potency [19] was “inactive” and the Potency [17] was “inactive”. The Potency [18] was “inactive”.

With CCN1CCCC1CNC(=O)c1cc(S(=O)(=O)CC)c(N)cc1OC (configuration not stated) the Potency [1] was “inactive”, the Potency [2] was “inactive” and the Potency [3] was “inactive”. For the same compound, the outcome [4] was “inactive”, the outcome [5] was “inactive” and the Potency [6] was “inactive”. The Potency [7] was “inactive”, the Potency [8] was “inactive” and the Potency [9] was “inactive”. The Potency [10] was “inactive”, the Potency [11] was “inactive” and the Potency [12] was “inactive”. For the same compound, the Potency [13] was “inactive”, the Potency [14] was “inactive” and the Potency [15] was “inactive”. For the same compound, the Potency [19] was “inactive”.

In the case of C1OCOCO1, the Potency [1] is reported as “inactive”, the Potency [2] is reported as “inactive” and the Potency [3] is reported as “inactive”. For the same compound, the outcome [4] was “inactive”, the outcome [5] was “inactive” and the Potency [6] was “inactive”. For the same compound, the Potency [7] was “inactive”, the Potency [8] was “inactive” and the Potency [9] was “inactive”. For the same compound, the Potency [10] was “inactive”, the Potency [11] was “inactive” and the Potency [12] was “inactive”. For the same compound, the Potency [13] was “inactive”, the Potency [14] was “inactive” and the Potency [15] was “inactive”. For the same compound, the Potency [16] was “inactive”, the Potency [19] was “inactive” and the Potency [17] was “inactive”. The Potency [18] was “inactive”.

In the case of C[N+]1(C)CCC(=C(c2ccccc2)c2ccccc2)CC1, the Potency [1] is reported as “inactive”, the Potency [2] is reported as “inactive” and the Potency [3] is reported as “inactive”. The outcome [4] was “inactive”, the outcome [5] was “inactive” and the Potency [6] was “inactive”. For the same compound, the Potency [7] was “inactive”, the Potency [8] was “inactive” and the Potency [9] was “inactive”. For the same compound, the Potency [10] was “inactive”, the Potency [11] was “inactive” and the Potency [12] was “inactive”. For the same compound, the Potency [13] was 13 nM (active), the Potency [14] was “inactive” and the Potency [15] was “inactive”. For the same compound, the Potency [16] was “inactive”, the Potency [19] was “inactive” and the Potency [17] was “inactive”. The Potency [18] was “inactive”.
